In all, about 320,000 compounds went through this assay and about 55 (0.02%) were called active. About 3% were inconclusive and are not listed. Rule as the data show it: active = potentiation above about 80%; inconclusive = between about 30% and that limit; inactive = weaker than that. Shown is part of a subset that was picked to be rich in actives.

Chain of Transient receptor potential cation channel subfamily V member 1 (Homo sapiens) (Q8NER1 whole entry, looked up): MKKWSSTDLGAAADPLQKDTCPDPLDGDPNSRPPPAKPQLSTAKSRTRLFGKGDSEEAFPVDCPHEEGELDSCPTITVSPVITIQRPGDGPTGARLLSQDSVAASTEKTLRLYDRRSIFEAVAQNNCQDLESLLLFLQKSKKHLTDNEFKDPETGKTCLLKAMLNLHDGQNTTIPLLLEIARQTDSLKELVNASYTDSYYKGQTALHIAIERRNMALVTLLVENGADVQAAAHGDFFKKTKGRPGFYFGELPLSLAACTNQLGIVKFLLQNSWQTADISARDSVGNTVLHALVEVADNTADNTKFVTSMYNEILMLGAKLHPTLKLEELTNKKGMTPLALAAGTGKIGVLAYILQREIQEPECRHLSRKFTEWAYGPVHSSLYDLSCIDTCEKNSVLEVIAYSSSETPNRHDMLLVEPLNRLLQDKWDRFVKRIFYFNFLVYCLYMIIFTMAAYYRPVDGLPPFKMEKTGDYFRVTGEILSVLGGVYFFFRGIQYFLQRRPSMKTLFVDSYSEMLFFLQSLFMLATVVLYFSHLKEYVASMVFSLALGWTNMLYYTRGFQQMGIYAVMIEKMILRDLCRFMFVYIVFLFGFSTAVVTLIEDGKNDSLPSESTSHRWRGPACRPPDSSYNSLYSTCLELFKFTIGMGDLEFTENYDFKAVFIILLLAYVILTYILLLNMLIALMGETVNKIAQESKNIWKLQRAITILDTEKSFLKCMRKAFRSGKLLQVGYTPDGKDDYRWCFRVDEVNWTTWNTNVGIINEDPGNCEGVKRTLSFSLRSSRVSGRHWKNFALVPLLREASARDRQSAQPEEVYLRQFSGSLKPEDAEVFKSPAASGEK

The assay has as its target Transient receptor potential cation channel subfamily V member 1 (Homo sapiens) (UniProt Q8NER1). Nature of the assay: HTS Assay for Compounds that Act as Potentiators of the Vanilloid Receptor 1. Also: 0% is about no effect. To be noted: TRPV1-expressing cells, Fluo-8 calcium influx, capsaicin EC20 potentiation; at 8.33 µM; active compounds read high. The text has this:
The transient receptor potential ion channel, family V, number 1, (TRPV1) is one of the most important molecular transducers of painful stimuli and a potential target for analgesic drug development. Although recent clinical trials with orthosteric antagonists have not produced a successful drug because of a hyperthermia side effect and their tendency to block thermal noxious pain, this ion channel is undeniably well placed in the pain pathway, and the idea of blocking pain signals before they enter the CNS is an excellent concept and of proven efficacy when TRPV1 agonists are used. We propose a new approach involving allosteric modulation to impose an activity-dependent constraint within the context of inflammation and tissue damage that would alter the responsiveness of the channel in a way that an orthosteric vanilloid antagonist cannot achieve. We believe that the allosteric modulator approach has not been explored for this target. The main goal of this proposal is to identify additional, new, potent allosteric modulators of TRPV1 that can be used to investigate TRPV1 function. Our recent report provides evidence of proof of concept, but the compounds are just at the edge of utility in terms of potency. […] The question of whether they can be used as analgesic agents is complex, but if suitable compounds are identified then testing for analgesic properties will be conducted. NIH Chemical Genomics Center [NCGC] NIH Molecular Libraries Probe Centers Network [MLPCN] MLPCN Grant: MH089480-1A1 Assay Submitter (PI): Michael Iadarola, National Institute of Dental and Cranofacial Research
Upon TRPV1 activation in TRPV1 cells, the channel opens and extracellular cations flow through the channel into the cytosol. A calcium binding dye (Fluo-8) becomes fluorescent when bound to calcium. This dye is pre-loaded into cells and is used as a marker for calcium influx. The amount of accumulated calcium is precisely quantified using the FDSS kinetic reader and the calcium dye. For the HTS assay, freshly prepared cells are plated at a density of 2000/well in 3 ul medium in 1536-well plates and cultured overnight at 35.5C. Cells will be loaded with 1 ul of the homogeneous calcium dye (ABD Bioquest) at room temperature for 40 to 90 minutes. Plates will be loaded into the FDSS kinetic reader and a 1 sec / cycle for 10 second baseline signal will be measured. Compound library will then be added with a pintool at 23 nl and measured kinetically for 3 minutes. This portion of the read is considered the agonist portion of the screen. Following the 3 minutes of incubation, an on board pipettor will deliver 1 ul of capsaicin for a final concentration equal to the EC20. Signal will be measured kinetically for an additional 2 minutes. This portion of the read is considered the allosteric enhancer portion of the screen. The FDSS reader has a standard filter set capable of measuring calcium bound Fluo-8 (ex=480 and em=520 nm).
Turning to `CN(CCOc1ccccc1)C(=O)c1cc(-c2ccco2)nc2ccccc12`, the potentiation was 1.05% (inactive).
Consider `CCC1(C)NC(=O)N(CC(=O)N2CCN(c3cccc(Cl)c3)CC2)C1=O` (stereo unspecified), for which the potentiation was -16.1% (inactive).
Next, `O=S(=O)(c1ccc(SCc2ccccc2)nc1)N1CCCCCC1`: -6.24% (inactive).
Next, `COc1ccc(NC(=O)CN(C)C(=O)c2cc(C3CC3)nn2-c2ccccc2)cc1`: 14.7% (inactive); `COc1ccc(CN2CCN(C(=O)c3cc(C4CC4)nn3-c3ccccc3)CC2)cc1F`: 1.31% (inactive); `O=C(COC(=O)CNC(=O)C1CCCCC1)NCc1ccccc1`: -6.14% (inactive).
Take `COCC(C)NC(=O)COc1nncc2ccccc12` (stereo unspecified): the potentiation was 80.9% (active).
For `O=C(NCc1ccccc1CN1CCCC1)C1CCN(S(=O)(=O)c2ccc(Cl)cc2)CC1`, the potentiation is 1.5% (inactive).
Next, `COC(=O)c1cc(Oc2ccc(S(=O)(=O)N3CCOCC3)cc2[N+](=O)[O-])cc(C(=O)OC)c1`: 10.8% (inactive).
The value for `Cc1ccc(NC(=S)N(CCN2CCCCC2)Cc2ccco2)cc1C` was 2.55% (inactive).
In the case of `CCOc1ncccc1C(=O)OCC(=O)Nc1cccc(S(=O)(=O)N2CCCCCC2)c1`, the potentiation was -26.2% (inactive).
Next, `CC1CCCN(C(=O)CN2C(=O)c3ccccc3S2(=O)=O)C1` (stereo unspecified): 7.53% (inactive); `CCN(CC)c1ccc(NC(=O)CN2C(=O)NC3(CCc4ccccc43)C2=O)cc1` (stereo unspecified): -5.69% (inactive).
The value for `Cc1ccc(C(=O)CN2C(=O)NC3(CCOc4ccccc43)C2=O)s1` (stereo unspecified) was -10.3% (inactive); that for `O=C(c1cc2ccccc2o1)N1CCN(S(=O)(=O)c2ccc(Cl)s2)CC1` was -15.9% (inactive); that for `Cc1ccn2c(=O)nc(SCC(=O)NCc3ccc4c(c3)OCO4)nc2c1` was -6.94% (inactive).
`CCCn1c(N)c(N(CCOC)C(=O)C2CCCC2)c(=O)[nH]c1=O`: the potentiation was 1.87% (inactive).
Next, `O=C(CSc1ccccc1)Nc1cccc(S(=O)(=O)N2CCCCC2)c1`: -6.03% (inactive); `CCN(CC(=O)Nc1c(F)cccc1F)C(=O)c1cnc(C)cn1`: -6.22% (inactive); `COc1ccccc1NC(=O)COC(=O)COc1ccccc1F`: 3.99% (inactive).
The value for `O=C(CN1CCCCC1)NC(=O)Nc1ccccc1F` was -35.8% (inactive).
Turning to `CC1CCCN(C(=O)c2cc(-c3ccco3)nc3ccccc23)C1` (stereo unspecified), the potentiation is 27.4% (inactive).
The value for `O=C(NCc1ccccc1CN1CCCC1)c1cccc(S(=O)(=O)Nc2ccc(F)cc2)c1` was -2.77% (inactive).
The value for `CC(C)(C)C(=O)CSc1ccc(S(=O)(=O)N2CCCC2)cn1` was 5.19% (inactive); that for `O=C(NCC1CCCO1)c1cc2c(s1)CCCC2` (stereo unspecified) was -3.61% (inactive).
The value for `CC(C)Oc1ccc(C(=O)NCC(=O)Nc2ccc3c(c2)CCC3)cc1` was -17.6% (inactive); that for `COc1ccc(-c2nc3c(c(SCC(=O)Nc4ccc(C(=O)O)cc4)n2)Cc2ccccc2O3)cc1` was 15.9% (inactive).
`COc1ccc(-c2cc3ncccc3cn2)cc1`: the potentiation is -0.0866% (inactive).
The value for `O=C(Nc1ccccc1F)c1ccc(S(=O)(=O)N2CCCCCC2)cc1` was -21.7% (inactive).
Next, `COc1cc(C#Cc2ccc3cc(CCCO)oc(=O)c3c2)cc(OC)c1`: 2.73% (inactive).
Next, `Cc1n[nH]c(=O)c2c(NC(=O)CSc3cc(Cl)ccc3Cl)oc(C)c12`: 13.8% (inactive); `O=C(O[C@@H]1[C@H](Cc2ccccc2)NS(=O)(=O)[C@H]2C[C@@H]3C=C[C@]12O3)c1ccccc1Br`: 3.92% (inactive); `Cc1ccc(S(=O)(=O)Nc2nc(CN3CCOCC3)nc3sc(C)c(C)c23)cc1`: 21.7% (inactive).
With `Cc1cccc(NS(=O)(=O)c2ccc(C)c(C(=O)NCC(c3ccccc3)N(C)C)c2)c1` (stereo unspecified), the potentiation is 1.06% (inactive).
Next, `Cc1cc(C)cc(-c2nnc(SCC(=O)NC3CC3)o2)c1`: -9.15% (inactive).
The value for `CC(C)N(C(=O)CN1CCN(S(=O)(=O)c2ccc(Br)s2)CC1)C(C)C` was -18.3% (inactive); that for `Cc1cc(C)cc(OCC(=O)OCC(=O)NC2CCCC2)c1` was 19.9% (inactive).
Turning to `COc1ccc(C(C[N+](=O)[O-])n2nc(C)cc2C)cc1` (stereo unspecified), the potentiation was 0.93% (inactive).
The value for `COc1cccc(NC(=O)CN(C)CC(=O)c2c(N)n(Cc3ccccc3)c(=O)n(C)c2=O)c1` was 23.5% (inactive).
Next, `O=C(Nc1ccc2c(c1)OCCO2)C1CCCC1`: -1.56% (inactive).
For `O=C(NCCN1CCOCC1)c1cccc(S(=O)(=O)Nc2ccc(F)cc2)c1`, the potentiation was 6.45% (inactive).
The value for `CC1CCc2sc(C(=O)NCC(c3ccco3)N3CCCCC3)cc2C1` (stereo unspecified) was -4.62% (inactive); that for `Cc1ccc(NC(=O)Cc2nc(COC(=O)C(C)NS(=O)(=O)c3ccc(C)cc3)cs2)cc1` (stereo unspecified) was 1.83% (inactive); that for `N#Cc1ccc(C(=O)OCC(=O)NC(=O)NC2CCCCC2)cc1` was 22.1% (inactive).
Next, `CCOC(=O)c1sc(=NC(=O)/C=C/c2cccs2)n(C)c1C`: -3.16% (inactive).
Next, `COc1ccc(CN2CCc3nc(Nc4ccccc4)ncc3C2)c(OC)c1OC`: 1.32% (inactive); `Cc1ccc(C(=O)NNC(=O)c2ccc3c(c2)OCCO3)cc1`: 9.22% (inactive); `Cc1ccc(C(=O)NCC(c2cccs2)N(C)C)cc1S(=O)(=O)N1CCOCC1` (stereo unspecified): 2.03% (inactive).
As for `CCOc1ncccc1C(=O)OCC(=O)c1c[nH]c2ccccc12`, the potentiation was 3.1% (inactive).
The value for `CCN(CC)CCN1C(=O)C(=O)/C(=C(/O)c2cnn(-c3ccccc3)c2C)C1c1cccs1` (stereo unspecified) was -0.404% (inactive); that for `Cc1nc2ccc(NC(=O)C3CCCCC3)cc2s1` was -2.49% (inactive).
The value for `CC(Sc1nnc(C2CC2)n1C1CC1)C(=O)Nc1ccc(C(N)=O)cc1` (stereo unspecified) was -2.73% (inactive).
Next, `COc1ccc(C(C)(C)C)cc1NC(=O)CCN1C(=O)C2CCCCC2C1=O` (stereo unspecified): -20% (inactive); `CCN(CC(=O)Nc1ccc(OC)cc1)C(=O)c1ccc(Cl)c(S(=O)(=O)N2CCCC2)c1`: 0.452% (inactive); `O=S(=O)(NCCc1ccccn1)c1cc(Cl)cc(Cl)c1O`: 2.4% (inactive).
For `CC(C)N(Cc1nnc(-c2ccccc2Br)o1)C(=O)c1cc(Cl)nc2ccccc12`, the potentiation is -18.4% (inactive).
Turning to `COc1ccccc1-n1nnnc1SCC(=O)NC(=O)Cc1ccccc1`, the potentiation is 2.96% (inactive).
With `Cc1ccsc1C(=O)NCCc1ccco1`, the potentiation is -5.45% (inactive).
Next, `O=C(NCCC1=CCCCC1)c1ccc(-n2cncn2)cc1`: -28.9% (inactive).
The value for `O=C(N[C@@H](Cc1c[nH]c2ccccc12)C(=O)O)OCC1c2ccccc2-c2ccccc21` was 1.56% (inactive); that for `COc1ccccc1N1CCN(CC(=O)Nc2ccnn2C2CCCC2)CC1` was 4.7% (inactive).
Next, `CCCCN1C(=O)C(=O)N(CC(=O)Nc2cccc(C(C)=O)c2)C1=O`: 6.11% (inactive); `CCOc1ccc(S(=O)(=O)N2CCCCC2)cc1NC(=O)CN1CCCC1c1cccs1` (stereo unspecified): -19.8% (inactive); `CC1CC1C(=O)OCC(=O)Nc1cccc(F)c1` (stereo unspecified): -20.7% (inactive).
Consider `O=c1ccc(S(=O)(=O)N2CCCC2)cn1Cc1nc(-c2ccccc2)no1`, for which the potentiation is -29.3% (inactive).
Next, `O=C(NNC(=O)c1cc(S(=O)(=O)N2CCCCC2)ccc1Cl)c1ccccc1O`: -1.67% (inactive).
The value for `O=c1ccc2c(-c3ccccc3S(=O)(=O)O)c3ccc(O)c(O)c3oc-2c1O` was 12.9% (inactive); that for `Cc1noc(C)c1C(=O)NCC1COc2ccccc2O1` (stereo unspecified) was -2.08% (inactive).
Next, `COc1ccccc1/C=C/C(=O)OCC(=O)NC1CCCCCC1`: -11.2% (inactive); `Cc1cccc(NS(=O)(=O)c2cccc(C(=O)NNC(=O)c3ccccc3O)c2)c1`: -12.6% (inactive).
Turning to `Cc1ccc(NC(=S)N(CCCN2CCC(C)CC2)Cc2ccco2)cc1`, the potentiation was 8.22% (inactive).
On to `Cn1c(SCC(=O)Nc2ccc(N3CCOCC3)cc2)nnc1C(F)(F)F`, for which the potentiation is 1.26% (inactive).
Next, `O=C(Nc1ccccn1)C1CCN(S(=O)(=O)c2ccc3c(c2)OCCO3)CC1`: 1.92% (inactive); `CC1CC(=O)Nc2ccccc2N1C(=O)COc1ccc2cc(Br)ccc2c1` (stereo unspecified): -0.32% (inactive).
Next, `Cc1csc2nc(COC(=O)c3cccc(N(C)C)c3)cc(=O)n12`: 15% (inactive).
Next, `Cc1ccc(OCCC(=O)Nc2ccc(S(=O)(=O)Nc3nccs3)cc2)cc1`: 17.5% (inactive); `CN(C)S(=O)(=O)c1cccc(NC(=O)COc2ccc3ccccc3c2)c1`: 2.88% (inactive); `CN(C)CCN=c1cc(-c2ccccc2)oc2ccc(Cl)cc12`: -6.88% (inactive).
On to `CC(=O)c1sc(NC(=O)CCN2C(=O)C3CC=CCC3C2=O)nc1-c1ccccc1` (stereo unspecified), for which the potentiation is -6.85% (inactive).
Next, `O=C(COC(=O)c1cccc(Cl)c1)NC1CCCCCCC1`: -13.9% (inactive); `COc1ccccc1C(=O)NCCC(=O)NC1=NCCS1`: 16.5% (inactive).
The value for `O=C(Nc1ccccn1)C1CCN(S(=O)(=O)c2ccccc2)CC1` was -3.8% (inactive); that for `Cc1ccc(/C=C/C(=O)OCC(=O)Nc2cccnc2Cl)cc1` was -11.8% (inactive).
The value for `O=C(CN1CCN(S(=O)(=O)c2ccc(Cl)s2)CC1)N1CCCCC1` was -6.4% (inactive); that for `COc1ccc(CCNC(=O)COc2ccc3c(c2)OCO3)cc1` was 18.8% (inactive).
As for `CC(C)Nc1ncnc2c1nnn2Cc1ccccc1`, the potentiation is -2.19% (inactive).
Next, `COc1ccccc1S(=O)(=O)NCc1ccc(C(=O)N(C)Cc2ccc(F)cc2)cc1`: -20.6% (inactive); `CC(=O)N1CCN(S(=O)(=O)c2cccc(C(=O)NC3CCC(C)CC3)c2)CC1` (stereo unspecified): 0.313% (inactive); `O=C(CN1C(=O)NC2(CCCCC2)C1=O)N1CCN(C(=O)c2cccs2)CC1`: 25.7% (inactive).
Next, `COc1ccc(-c2cc(C(=O)NCCCN3CCCC3=O)c3ccccc3n2)cc1OC`: -7.67% (inactive); `Cc1cc(C(=O)COc2ccc(Br)cc2F)c(C)n1C1CC1`: -6.81% (inactive).

Values taken from PubChem BioAssay AID540277 (National Center for Advancing Translational Sciences (NCATS), 2011).
